Each structure is given as a SMILES string. About 5,100 (1.2%) of roughly 410,000 compounds were called active. Inconclusive results (about 8%) are left out. Calls follow the shape of the full dose curve; tested in HEK293T cells. Many of the other results were omitted from the sample, so actives are more common in it than they were.

Data on 65 compounds can be found in PubChem BioAssay AID1159524 (National Center for Advancing Translational Sciences (NCATS), 2015).
% is scaled to controls: 0 for no effect and ±100 for the full control effect; potency is read from the fitted curve at half-maximal effect.

A short description of the assay: High Throughput Screening for Foot and Mouth Disease Virus Antivirals. Also: nearly all actives have a fitted effect of over 45% in size. To be noted: FMDV antiviral cell-based qHTS; series mostly up to 57.9 µM; activity change, negative = inhibition: at the top concentration. For orientation: qHTS replaces the single test concentration by a dilution series.
Turning to `COc1ccc(-c2nn(C)c(=O)c3ccccc23)cc1CNC(=O)C1CCCCC1`, the “activity change, negative = inhibition” value is -10.7% (inactive).

As for `Cc1ccc(CCNC(=O)c2ccc3c(c2)nc2n3CCC(C)C2)cc1` (stereo not given), the “activity change, negative = inhibition” value is -9.81% (inactive). On the same count and under the same terms, next, `Cc1ccc2c(c1)c1c(c(=O)n(-c3ccccc3)c(=O)n1CC(=O)c1ccc(Cl)cc1)n2C`: 7.15% (inactive); `CCOC(=O)c1c(-c2ccc(OC)cc2)oc2ccc(OCc3ccc(C(=O)OC)cc3)cc12`: -24.4% (inactive); `CC(=O)Nc1cc(C(=O)NCc2ccc(F)cc2)ccc1Sc1ccc(F)cc1`: -26.4% (inactive). As for `COCCNC(=O)c1cc(-c2cccc(Cl)c2)on1`, the “activity change, negative = inhibition” value was 33.4% (inactive). As for `COc1cc(=O)n2c(c1C(=O)NCc1ccco1)CCN(Cc1ccccc1)CC2`, the “activity change, negative = inhibition” value is 2.46% (inactive).

On to `CC1CN/C(=C\C(=O)c2ccc(Br)cc2)C(=O)N1` (stereo not given), for which the Potency is 12.6 µM (active). As to `COc1cc(C(=O)Nc2cc(C(F)(F)F)ccc2N2CCOCC2)ccc1O`, the “activity change, negative = inhibition” value is -19.9% (inactive). As to `O=S1(=O)CCC(NC(=S)SCc2ccccc2Br)C1` (stereo not given), the Potency was 15.8 µM (active). Take `Cc1cccn2c(=O)c(C(=O)NC(C)c3ccccc3)cnc12` (stereo not given): the “activity change, negative = inhibition” value is -0.0366% (inactive). `O=c1c(-c2ccc(F)c(F)c2)nc2cncnc2n1-c1ccccc1`: the “activity change, negative = inhibition” value was 7.12% (inactive).

As to `C=CCSSCC=C`, the “activity change, negative = inhibition” value is -4.9% (inactive). Still for that read-out and setting: next, `COc1ccc(OC)c(-c2csc(-c3c(N)c(C(=O)c4ccccc4)n4ccccc34)n2)c1`: 0% (inactive). In the case of `O=C(COc1nc2ccccc2nc1N1CCOCC1)NCC(F)(F)F`, the “activity change, negative = inhibition” value is -17.8% (inactive).

Consider `CCOC(=O)c1cc2c(=O)n3ccccc3nc2n(CCCOC)c1=NC(=O)C(C)Oc1ccccc1` (stereo not given), for which the “activity change, negative = inhibition” value was 13.7% (inactive). Consider `CCCSc1ncc(Cl)c(C(=O)Nc2c(C(=O)Nc3ccccc3)oc3ccccc23)n1`, for which the “activity change, negative = inhibition” value is -12.2% (inactive). For the compound `CNc1nc(-c2ccccc2OC)nc2ccccc12`, the “activity change, negative = inhibition” value was -11.7% (inactive).

In the case of `COc1cccc(-c2cc(NCCc3c[nH]c4ccc(OC)cc34)ncn2)c1`, the “activity change, negative = inhibition” value is 11% (inactive). Regarding `COc1ccc(C(=O)Nc2nc(-c3ccc(S(=O)(=O)N4CCOCC4)cc3)cs2)cc1`, the Potency was 7.94 µM (active). Regarding `COCCNC(=S)N/N=C/c1c(C)[nH]c2ccccc12`, the Potency is 20 µM (active).

Take `Cc1sc2ncnc(SCC(=O)NC3CCS(=O)(=O)C3)c2c1C` (stereo not given): the “activity change, negative = inhibition” value is -23.1% (inactive).

Take `Cc1cccc(CNC(=O)c2cnn(-c3nccc(-c4ccccc4F)n3)c2C2CC2)n1`: the “activity change, negative = inhibition” value is -10.1% (inactive).

Regarding `COc1ccc(C)cc1-n1c(-c2ccc(C)cc2)cc2c1CC(C)(C)CC2=O`, the “activity change, negative = inhibition” value was -2.9% (inactive). On the same count and under the same terms, next, `O=C(O)C[C@@H]1NC(=O)[C@H](Cc2ccccc2)NC1=O`: -7.83% (inactive). As to `CCOc1c(Br)cc(/C=C2\C(=O)N(CCC#N)N=C2C)cc1OC`, the Potency is 28.2 µM (active). In the case of `CS(=O)(=O)N1CCC2(CC1)CN(Cc1ccccc1)C2`, the “activity change, negative = inhibition” value was -3.17% (inactive). As to `CCOC(=O)C(=Cc1ccccc1OC)C(=O)OCC`, the Potency is 28.2 µM (active). Regarding `O=C(COC(=O)c1ccccc1)c1ccc2c(c1)OCCO2`, the Potency was 12.6 µM (active). With `COc1cc2c(cc1OC)C(Nc1ccc(S(N)(=O)=O)cc1)=NC(C)(C)C2`, the “activity change, negative = inhibition” value was 5.48% (inactive). Same read-out and setting: next, `COc1ccc(-n2c(=O)c(-c3cn(C)c4ccccc34)nc3cnc(OC)nc32)cc1`: -6.96% (inactive).

As to `Cc1ccccc1NC(=O)Cn1c(=O)n(CCCCC(=O)NCc2ccccc2Cl)c(=O)c2ccccc21`, the “activity change, negative = inhibition” value was -24.8% (inactive). On to `COc1ccccc1-n1nnnc1S(=O)(=O)Cc1ccc(Cl)cc1`, for which the Potency was 10 µM (active). With `Cc1ccc(OC(=O)c2c(C)nn(-c3ccccc3)c2C)cc1`, the “activity change, negative = inhibition” value is 36.2% (inactive). Same read-out and setting: next, `CCN(CC)c1ccc(NC(=O)CN2CCN(c3ccccn3)CC2)cc1`: -7.32% (inactive); `COc1cc(C)c(CN2CCc3nnc(C(C)NC(=O)c4cccnc4)n3CC2)cc1C` (stereo not given): -1.27% (inactive). On to `FC(F)(F)c1ccccc1-c1cc(NCc2ccccc2)ncn1`, for which the “activity change, negative = inhibition” value was -9% (inactive).

On to `COc1ccc(CN2C(=O)C(NC(=O)c3cccc(C)c3)(C(F)(F)F)N=C2c2ccccc2)cc1` (stereo not given), for which the “activity change, negative = inhibition” value was -15.2% (inactive). On to `CCOC(=O)c1c(C(C#N)C#N)cc(C)nc1C`, for which the “activity change, negative = inhibition” value is 18.2% (inactive). Same read-out and setting: in the case of `Cc1csc2nc(COC(=O)c3ccccc3NC(=O)c3ccccc3Cl)cc(=O)n12` it was -8.02% (inactive). With `CCNc1nc2[nH]c(=O)c3c(c2s1)OC(N)=C(C#N)C3c1cccs1` (stereo not given), the “activity change, negative = inhibition” value is 38.9% (inactive). For `COc1ccc(CCNC(=O)C(=O)NCC(c2ccco2)S(=O)(=O)c2cccs2)cc1OC` (stereo not given), the “activity change, negative = inhibition” value is 0% (inactive). As for `Cn1cc(-c2nc3cncnc3n(-c3ccccc3)c2=O)c2ccccc21`, the “activity change, negative = inhibition” value was -0.0407% (inactive).

With `COc1cc2c(cc1OC)[C@@H]1C(=O)c3ccc(O)c(CC=C(C)C)c3OC1CO2` (stereo not given in full), the “activity change, negative = inhibition” value is -14.3% (inactive). On the same count and under the same terms, next, `COc1ccccc1C1CN(CCNC(=O)C2=CCCC2)Cc2ccccc2O1` (stereo not given): 34.4% (inactive); `Nc1ncn(C2OC(CO)C(O)C2O)c(=O)n1` (stereo not given): -3.39% (inactive).

In the case of `Cc1ccc(NC(=O)c2ccc(CN3CC(=O)N4CCCCC4C3=O)cc2)c(Cl)c1` (stereo not given), the “activity change, negative = inhibition” value is 19.8% (inactive). Still for that read-out and setting: in the case of `O=C(CSc1nc2cc3c(cc2c(=O)n1CCC1=CCCCC1)OCO3)NCc1ccco1` it was -21.5% (inactive); in that of `COc1ccc(CCNC(=O)CCCCn2c(=O)c3ccccc3n(Cc3ccccc3)c2=O)cc1OC`, 0% (inactive). Consider `COc1ccc(-c2cc(C(=O)NCc3cc(OC)c(OC)c(OC)c3)[nH]n2)cc1`, for which the “activity change, negative = inhibition” value is -9.02% (inactive). Turning to `c1ccc(CN2CC[C@@]3(CCCNC3)C2)cc1`, the “activity change, negative = inhibition” value is -12.5% (inactive).

Consider `COc1ccc(CCNC2=C(Cl)C(=O)N(Cc3ccccc3)C2=O)cc1OC`, for which the Potency is 25.1 µM (active).

Turning to `N#CCCN(C(=O)COC(=O)c1ccc2c(c1)OCCO2)c1ccccc1`, the “activity change, negative = inhibition” value is -0.86% (inactive).

`Cc1cc(C)cc(OCC(=O)Nc2c(C(=O)c3ccccc3)oc3ccccc23)c1`: the “activity change, negative = inhibition” value was 12.3% (inactive).

Turning to `COc1ccc(CC(=O)Nc2nc(-c3ccc(F)c(F)c3)cs2)cc1OC`, the Potency was 17.8 µM (active). Turning to `O=C(Cc1ccc(Cl)cc1)NCC(c1cccs1)S(=O)(=O)c1ccc(Cl)cc1` (stereo not given), the “activity change, negative = inhibition” value is -11.8% (inactive). As for `COCCn1c(=O)c(-c2cc(F)cc(F)c2)nc2cncnc21`, the Potency result was “inactive”. Regarding `O=S(=O)(c1cccc(-c2nnc3n2CCCCC3)c1)N1CCOCC1`, the “activity change, negative = inhibition” value was 30.2% (inactive).

`Cn1c(=O)[nH]c(=O)c2c1nc(Br)n2CCCCSc1nc2ccccc2o1`: the Potency was 35.5 µM (active).

Consider `Cc1ccc(CC2(O)CCN(CCOc3ccc(O)cc3)CC2)cc1`, for which the “activity change, negative = inhibition” value is -14.5% (inactive).

As for `CC(=O)NC(c1ccccc1)c1nc(-c2ccccc2C)cs1` (stereo not given), the “activity change, negative = inhibition” value was -1.87% (inactive). Take `COc1ccc(C(=O)NC2CCCc3c2cnn3-c2cccc(C)c2C)c(OC)n1` (stereo not given): the Potency is 17.8 µM (active). In the case of `Cc1ccc(NC(=O)c2cnc(SCC(=O)NCC3CCCO3)n(C)c2=O)cc1` (stereo not given), the Potency is 25.1 µM (active). As to `COc1ccc(-c2nn(C)c(=O)c3ccccc23)cc1NC(=O)COc1ccccc1`, the Potency is 17.8 µM (active).

For `OC(COc1ccc(CN2CCSCC2)cc1)CN1CCCCC1` (stereo not given), the “activity change, negative = inhibition” value was 2.88% (inactive).
